# Reference: PubChem BioAssay (NCATS)
# Where “and” joins values, the source holds several entries; their conditions need not be identical. Equal values may be shown once. Records with an inconclusive call do not appear. A call without a number means that no potency is given here. A number with no mark means an inactive call. Calls of active or inactive are those of the source. The call rests on the fitted dose curve; in most records, active means well fitted curve in the direction sought with a large enough effect; inconclusive means small, poorly fitted or top-dose-only effect, or another doubt; inactive means no such curve, though single readings can be large; an effect the other way counts as inactive or inconclusive.
# Assays:
# [1] = qHTS of pediatric cancer cell lines to identify multiple opportunities for drug repurposing: Confirmatory screen for Saos-2 cells (AID 1347127); further: nearly all actives have a fitted effect of over 60% in size
# Method in brief: (§1)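 Cells (500-1,000/well) rested 5 h, then received compounds for 48 h; metabolically active cells were measured by CellTiter-Glo luminescence. Final concentrations spanned up to 46 µM (MIPE, 11-point) or 0.59 nM-46 µM (NPC, 8-point) in primary screens, 11-point in follow-ups.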
# [2] = qHTS of pediatric cancer cell lines to identify multiple opportunities for drug repurposing: Confirmatory screen for OHS-50 cells (AID 1347128);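 further: compound exposure lasted 48 h at 37 degrees C; nearly all actives have a fitted effect of over 55% in size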; further: potency means the concentration at half of the fitted maximal effect
# Method in brief: as §1
# [3] = qHTS of pediatric cancer cell lines to identify multiple opportunities for drug repurposing: Confirmatory screen for SK-N-SH cells (AID 1347129);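 further: cells exposed to compound for 48 h before viability read; nearly all actives have a fitted effect of over 60% in size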; further: potency means the concentration at half of the fitted maximal effect
# Method in brief: as §1
# [4] = test system: Zika virus NS2B-NS3 protease (unlinked); test: Optimization of GU AMC qHTS for Zika virus inhibitors: Unlinked NS2B-NS3 protease assay (AID 1347151); further: potency means the concentration at half of the fitted maximal effect; nearly all actives have a fitted effect of over 80% in size
# Method in brief: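 In this qHTS, compounds acted on 25 nM unlinked Zika NS2B–NS3 in pH 8.0 Tris/Tween buffer. Cleavage of an AMC peptide ran 15 min at room temperature, to about 20% conversion.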
# [5] = test system: Zika virus NS2B-NS3 protease; test: Primary screen GU AMC qHTS for Zika virus inhibitors (AID 1347154); further: nearly all actives have a fitted effect of over 70% in size; further: potency means the concentration at half of the fitted maximal effect
# Method in brief: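 Fluorogenic AMC-substrate cleavage by noncovalent NS2B-NS3 protease complex (25 nM, pH 8.0 Tris buffer with Tween 20) followed for 15 minutes at room temperature (~20% conversion). Percent inhibition from ex340/em450 signal change, fitted by 4-parameter Hill equation.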
# [6] = test system: Zika virus NS2B-NS3 protease (unlinked complex); test: Primary screen GU Rhodamine qHTS for Zika virus inhibitors: Unlinked NS2B-NS3 protease assay (AID 1347159); further: potency means the concentration at half of the fitted maximal effect; nearly all actives have a fitted effect of over 60% in size
# Method in brief: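 In dose–response format, inhibition of unlinked protease (25 nM) was measured with 1.5 microM bis-peptide Rhodamine110 substrate. Aprotinin served as the intraplate control.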
# [7] = Confirmatory screen NINDS Rhodamine qHTS for Zika virus inhibitors (AID 1347161); further: nearly all actives have a fitted effect of over 60% in size; further: potency means the concentration at half of the fitted maximal effect
# Method in brief: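 Rhodamine110-peptide cleavage (1.5 µM substrate) by 25 nM linked NS2B-NS3 enzyme at pH 8.0 (Tris, Tween 20), after 15 min RT preincubation with compounds; 15-min fluorescence change normalized to controls and Hill-fitted.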
# [8] = Vero cells viability qHTS for Zika virus inhibitors (AID 1347167); further: potency means the concentration at half of the fitted maximal effect
# Method in brief: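 Luminescent ATP readout (CellTiter Glo) after 30 min at 37 degrees C gives viability; cells in DMEM + 4% FBS were treated 24 to 48 hours with compound, following overnight attachment.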
# [9] = qHTS to identify inhibitors of the type 1 interferon - major histocompatibility complex class I in skeletal muscle: primary screen against the NCATS Pharmaceutical Collection (AID 1347407);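 further: luminescence of HiBiT knocked into endogenous HLA-B as interferon-induced MHC class I level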
# Method in brief: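 A qHTS format is used: 8-point, 1:5 compound series with 46 uM top final concentration, applied alongside 4 ng/ml IFN-beta to HLA-B*08:01-HiBiT knock-in myoblasts. Luminescence is measured after 24 h treatment.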
# [10] = test system: Zika virus NS2B-NS3 protease (linked construct); test: Confirmatory screen NINDS AMC qHTS for Zika virus inhibitors (AID 1347152); further: nearly all actives have a fitted effect of over 70% in size; further: potency means the concentration at half of the fitted maximal effect
# Method in brief: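 Concentration-response confirmation used the NINDS linked protease (NS2B hydrophilic domain joined to NS3 protease domain), 1 nM, with a 15-min compound preincubation. Substrate, Nle-KRR-AMC at 10 microM, was read by UV fluorescence before and after 15 min.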
# [11] = test system: Zika virus NS2B-NS3 protease (unlinked complex); test: Confirmatory screen GU AMC qHTS for Zika virus inhibitors (AID 1347153); further: nearly all actives have a fitted effect of over 70% in size
# Method in brief: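 Unlinked NS2B-NS3 complex (25 nM) in 10 mM Tris-HCl pH 8.0, 0.01% Tween 20 preincubated 15 min with compound, then 10 microM Bz-Nle-KRR-AMC (Km 18.3 µM). Fluorescence change over 15 min, normalized, Hill-fitted.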
# [12] = Tertiary RLuc qRT-PCR qHTS assay for Zika virus inhibitors (AID 1347169); further: top concentration of the series differs between compounds; nearly all actives have a fitted effect of over 55% in size
# Method in brief: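 Inhibition of ZIKV-RLuc replication in Vero cells, read as Renilla luminescence 1-1.5 hrs after live-cell substrate addition, following 48-72 hrs infection at MOI 1-2 in presence of compound.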
# [13] = qHTS of pediatric cancer cell lines to identify multiple opportunities for drug repurposing: Confirmatory screen for Rh30 cells (AID 1347126); further: nearly all actives have a fitted effect of over 55% in size
# Method in brief: as §1
structure (smiles),measurement,setting,value
CNC(=O)c1cc(Oc2ccc(NC(=O)Nc3ccc(Cl)c(C(F)(F)F)c3)cc2)ccn1,Potency,[1],inactive
same,Potency,[2],18.5 µM (active)
same,Potency,[3],20.9 µM (active)
same,Potency,[4],9.87 µM (active)
same,Potency,[5],inactive
same,Potency,[6],8.91 µM (active)
same,Potency,[7],25.5 µM (active)
same,Potency,[8],7.58 µM (active)
same,Potency,[9],inactive
CCCc1nc(C)c2c(=O)[nH]c(-c3cc(S(=O)(=O)N4CCN(CC)CC4)ccc3OCC)nn12,Potency,[10],inactive
same,Potency,[11],inactive
same,Potency,[7],inactive
same,Potency,[8],inactive
same,Potency,[12],inactive
same,Potency,[9],inactive
CCn1cc(C(=O)O)c(=O)c2cc(F)c(N3CCNCC3)cc21,Potency,[10],27.1 µM (active)
same,Potency,[8],inactive
same,Potency,[12],inactive
same,Potency,[9],inactive
O=C(O)c1cn(C2CC2)c2cc(N3CCNCC3)c(F)cc2c1=O,Potency,[10],24.1 µM (active)
same,Potency,[8],inactive
same,Potency,[12],inactive
CCC(=O)O[C@]1(C(=O)SCF)[C@H](C)C[C@H]2[C@@H]3C[C@H](F)C4=CC(=O)C=C[C@]4(C)[C@@]3(F)[C@@H](O)C[C@@]21C,Potency,[1],inactive
same,Potency,[2],inactive
same,Potency,[3],inactive
same,Potency,[5],inactive
CNNCc1ccc(C(=O)NC(C)C)cc1,Potency,[13],inactive
same,Potency,[1],inactive
same,Potency,[2],inactive
same,Potency,[3],inactive
same,Potency,[5],inactive
same,Potency,[9],inactive
COc1c(N2CCNC(C)C2)c(F)cc2c(=O)c(C(=O)O)cn(C3CC3)c12 (stereo not drawn),Potency,[10],27.1 µM (active) and 30.4 µM (active)
same,Potency,[5],16.1 µM (active) and 24.1 µM (active)
same,Potency,[7],inactive
same,Potency,[8],inactive
same,Potency,[12],inactive
same,Potency,[9],inactive
